Assay [1] is described as follows: AP1 Signaling Pathway (AID 357).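 Further: ME-180 reporter cells stimulated with EGF at its EC50 level; on the % scale 0 is the no-effect control and ±100 the full control effect.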 The conditions noted are these: ME-180 AP-1-bla reporter, EGF-induced, beta-lactamase ratio, 5 h; at 17.2 µM (top of the series) unless noted. A digest of the protocol:
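Read-out was the 460nm/530nm emission ratio (excitation 405nm) after CCF4 loading for 2.5 hours at room temperature. Cells carried an AP-1-driven beta-lactamase reporter, were stimulated with EC50 EGF plus compound for 5 hours, and AC50 values came from titrations.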

Assay [2] is described as follows: NFAT Signaling Pathway (AID 444).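 Further: carbachol stimulus at about its EC50 of 1 µM final; on the % scale 0 is the no-effect control and ±100 the full control effect.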 The following applies: Jurkat NFAT-bla M1, carbachol, beta-lactamase ratio, 5 h; at 17.2 µM (top of the series) unless noted. A digest of the protocol: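 Jurkat cells with NFAT-driven β-lactamase reporter and co-expressed M1 receptor, stimulated with carbachol (final 1 uM, ~EC50), compound titration, 5 h at 37 °C. CCF4 loaded 1 h at RT; 460/530 nm ratio gave %activity and AC50.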

A short description of assay [3]: Stat Signaling Pathway (AID 446).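 Further: ME-180 cervical cancer cells given 40 pM IL-6 alongside compound; SIE-controlled beta-lactamase reporter measured as 460/530 nm FRET emission ratio; on the % scale 0 is the no-effect control and ±100 the full control effect.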 The conditions noted are these: ME-180 SIE beta-lactamase reporter, IL-6 stimulated, 5 h; at 17.2 µM (top of the series) unless noted. The gist of the method: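 ME-180 cells carrying a SIE-driven beta-lactamase reporter are stimulated with 40 pM IL-6 for 5 h at 37C in the presence of compound. The 460/530 nm FRET substrate ratio is read after 2.5 h at RT. Data are normalised to 300 pM IL-6 and to 125 nM JAK inhibitor controls.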

Assay [4] concerns the target Glucocorticoid receptor (Homo sapiens) (UniProt P04150). The assay is described as follows: GR-GFP Redistribution (AID 450;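 active means compounds whose dose series gives a full or clear partial fitted curve of increased nuclear translocation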; further: potency means the concentration at half of the fitted maximal effect).
The nature of assay [5]: qHTS Assay for Identification of Small Molecule Agonists for Hypoxia Response Element Signaling Pathway (AID 914; active means well fitted activation curve with a large enough effect in the signal ratio, with a control signal flat, not every such curve was filed as active; the % refers to the signal ratio; further: % of control where 0% means no effect). The conditions noted are these: ME-180 (cervical carcinoma) HRE-bla reporter, beta-lactamase ratio, CoCl2, 17 h; activation: active compounds read high. A digest of the protocol: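 Read-out: CCF4 FRET ratio of 460nm to 530nm emission (excitation 405nm) after 2.5 hours at room temperature, taken from HRE-bla ME-180 cells that had been exposed to compound and EC50 CoCl2 for 17 hours.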
On the technique in general: qHTS replaces the single test concentration by a dilution series.

In assay [6] the target is Glucocorticoid receptor (Homo sapiens) (UniProt P04150). As to the kind of experiment: GR-EFC Redistribution (AID 451; calls by dose curve; further: potency means the concentration at half of the fitted maximal effect). The following applies: CHO-K1 GR-EFC translocation, beta-gal luminescence, 2 h. The gist of the method:
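CHO-K1 cells expressing nuclear EA and GR-ED fragments of b-gal; compounds titrated up to 46 uM final, 2 h at 37 C. GR nuclear translocation read as complemented b-gal luminescence after 1 h RT detection.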

The target of assay [7] is 3',5'-cyclic-AMP phosphodiesterase 4B (Homo sapiens) (UniProt Q07343). As to the kind of experiment: qHTS Assay for Inhibitors of PDE-IV (AID 607; active means well fitted activation curve with a large enough effect in the main read-out, with a control signal flat, not every such curve was filed as active; further: % of control where 0% means no effect). A digest of the protocol: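 HEK293 ACTOne cells with CNG channel (1000/well), endogenous PDE4; membrane potential dye, compounds up to 22.9 uM final. Fluorescence Ex 535/Em 590; RO 20-1724 (100 uM final) as reference.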
3',5'-cyclic-AMP phosphodiesterase 4B (Homo sapiens), sequence (Q07343 whole entry, looked up): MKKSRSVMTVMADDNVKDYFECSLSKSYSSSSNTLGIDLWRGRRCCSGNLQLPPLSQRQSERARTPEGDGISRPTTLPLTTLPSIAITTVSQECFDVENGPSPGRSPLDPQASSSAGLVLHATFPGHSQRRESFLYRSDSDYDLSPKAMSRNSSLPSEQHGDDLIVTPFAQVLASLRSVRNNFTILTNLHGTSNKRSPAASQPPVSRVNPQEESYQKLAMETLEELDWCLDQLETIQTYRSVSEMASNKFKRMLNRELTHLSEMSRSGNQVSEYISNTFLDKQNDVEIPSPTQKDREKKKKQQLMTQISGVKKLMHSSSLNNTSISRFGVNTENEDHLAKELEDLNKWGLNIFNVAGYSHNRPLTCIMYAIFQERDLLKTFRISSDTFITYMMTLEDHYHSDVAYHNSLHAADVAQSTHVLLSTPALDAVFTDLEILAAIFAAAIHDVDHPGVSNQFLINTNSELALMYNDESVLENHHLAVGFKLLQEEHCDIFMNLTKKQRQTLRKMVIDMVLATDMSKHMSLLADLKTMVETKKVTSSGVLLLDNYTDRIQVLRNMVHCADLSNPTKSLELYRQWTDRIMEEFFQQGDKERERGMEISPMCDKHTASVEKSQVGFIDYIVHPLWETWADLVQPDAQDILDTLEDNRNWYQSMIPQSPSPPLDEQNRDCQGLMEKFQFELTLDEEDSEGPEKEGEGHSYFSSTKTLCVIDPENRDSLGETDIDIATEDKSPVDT
The target of assay [8] is Guanine nucleotide-binding protein G(i) subunit alpha-1 (Homo sapiens) (UniProt P63096). The assay is described as follows: qHTS Assay for Inhibitors of RGS12 GoLoco Motif Activity (Green Fluorophore) (AID 879; active means well fitted curve in the direction sought with a large enough effect; an effect the other way counts as inactive or inconclusive;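 further: 0% = labeled peptide with Gαi1 and full inhibition = labeled peptide alone without protein; negative values mean loss of peptide binding seen as reduced polarization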). The gist of the method: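 Fluorescence polarization assay: 50 nM Gαi1 with 10 nM FITC-labeled RGS12 GoLoco peptide in 10 mM Tris pH 7.5, 150 mM NaCl, 0.1 mM GDP, 0.05% NP40, 10 min at room temperature with compound.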
Guanine nucleotide-binding protein G(i) subunit alpha-1 (Homo sapiens), sequence (P63096 whole entry, looked up): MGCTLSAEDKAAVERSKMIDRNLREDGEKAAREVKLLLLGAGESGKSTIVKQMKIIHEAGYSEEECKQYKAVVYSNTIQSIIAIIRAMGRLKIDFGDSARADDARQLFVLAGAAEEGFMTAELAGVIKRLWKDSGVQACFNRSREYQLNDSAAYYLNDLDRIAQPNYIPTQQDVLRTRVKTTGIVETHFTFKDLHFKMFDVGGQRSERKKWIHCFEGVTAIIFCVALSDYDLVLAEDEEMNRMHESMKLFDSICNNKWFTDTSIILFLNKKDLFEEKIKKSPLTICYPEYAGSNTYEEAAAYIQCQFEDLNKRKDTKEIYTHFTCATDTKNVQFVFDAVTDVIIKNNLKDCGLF

The nature of assay [9]: qHTS Assay for Identification of Small Molecule Agonists for Thrombopoietin (TPO) Signaling Pathway (AID 917; active means well fitted curve in the direction sought with a large enough effect; an effect the other way counts as inactive or inconclusive; further: on the % scale 0 is the no-effect control and ±100 the full control effect). The gist of the method:
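Reporter: GpIIb promoter–luciferase in murine Ba/F3 expressing human TPO receptor. Pre-starved of IL-3 overnight; compounds with 26 pM TPO, 24 hrs, 37 C/5% CO2; luminescence read.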

The target of assay [10] is Pyruvate kinase (Leishmania mexicana) (UniProt Q27686). As to the kind of experiment: qHTS Validation Assay for Inhibitors of Leishmania Mexicana Pyruvate Kinase (AID 945; active means well fitted curve in the direction sought with a large enough effect; an effect the other way counts as inactive or inconclusive;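 further: 0% = DMSO only neutral control wells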). The gist of the method:
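Substrate mix (0.5 mM PEP, 0.1 mM ADP, 7 mM MgCl2, 50 mM KCl, pH 7.2 imidazole) received compound by pin tool, then 0.2 nM LmPYK E451W. After 1 h at room temperature, PKLight was added and luminescence measured.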

Assay [11] deals with Pyruvate kinase PKM (Homo sapiens) (UniProt P14618). As to the kind of experiment: qHTS Assay for Activators of Human Muscle Pyruvate Kinase (AID 954; active means well fitted curve in the direction sought with a large enough effect, not every such curve was filed as active;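 further: 0% = uninhibited enzyme and -100% = no enzyme or full thiadiazolimine inhibition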). The gist of the method:
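Purified human PKM2 (0.1 nM) with 0.5 mM PEP (Km) and 0.1 mM ADP in 50 mM imidazole pH 7.2, KCl, MgCl2, 1 h at room temperature; ATP formed read by coupled luciferase luminescence. Normalized to no-enzyme/110 uM thiadiazolimine inhibition; 0.3 nM enzyme column for activation.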

Assay [12] addresses Alpha-galactosidase A (Homo sapiens) (UniProt P06280). The assay is described as follows: Counterscreen for Glucocerebrosidase Inhibitors: qHTS Assay for Human alpha-Galactosidase at pH 4.5 (AID 992; active means well fitted curve in the direction sought with a large enough effect; an effect the other way counts as inactive or inconclusive; further: 0% is about no effect). A digest of the protocol: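 Human enzyme (2 nM) with 80 uM 4-methylumbelliferyl alpha-D-galactopyranoside in 50 mM citric acid, 0.005% Tween-20, pH 4.5, 20 min at room temperature. Compounds 0.7 nM–77 uM; fluorescence Ex 365/Em 440 after pH 10 stop; AC50 from Hill fits.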
For orientation: The purpose of a counterscreen is to sort out artefacts and off-target activity.

For assay [13], the target named is alpha-glucosidase (Oryza sativa, rice) (UniProt Q653V4). The assay is described as follows: Counterscreen for Glucocerebrosidase Inhibitors: qHTS Assay for Rice alpha-Glucosidase at pH 5.0 (AID 997; active means well fitted curve in the direction sought with a large enough effect; an effect the other way counts as inactive or inconclusive;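 further: 0% = full activity with enzyme and -100% = basal without enzyme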). A digest of the protocol: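 Rice alpha-glucosidase (4 nM final) with 400 uM 4-methylumbelliferyl-alpha-D-glucopyranoside in citrate buffer pH 5.0, 20 min at room temperature, stopped at pH 10; fluorescence 365/440 nm, compounds 0.7 nM–77 uM, AC50 from Hill fits.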

The target in assay [14] is Mitogen-activated protein kinase 10 (Mus musculus) (UniProt Q61831). The assay is described as follows: JNK3 AlphaScreen Assay (AID 530). The gist of the method: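 Pre-activated (IL-1β/TNFα) JNK3 in HepG2 lysates phosphorylates biotin-GST-cJun(1-79), 10 uM ATP; anti-phospho-cJun(Ser73) AlphaScreen read at room temperature, pH 7.6 Tris buffer. Compounds pre-incubated 15 min as titrations.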
On the technique in general: Bead proximity is the source of the signal in Alpha formats.

Assay [15] concerns the target Glucocorticoid receptor (Homo sapiens) (UniProt P04150). The assay is described as follows: qHTS assay for small molecule agonists of glucocorticoid receptor signaling (AID 588532; active means well fitted curve in the direction sought with a large enough effect in the signal ratio, with a control signal flat; the % refers to the signal ratio;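 further: 100% = dexamethasone at 0.1 µM and 0% = DMSO only wells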). The conditions noted are these: HeLa MMTV-bla, beta-lactamase ratio, agonist, 18 h; active compounds read high; percent of dexamethasone control, DMSO zero. A digest of the protocol: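 Cells were plated and rested 3-5 h at 37 C, compounds were added in titration and incubated 18 h, then CCF4 substrate was loaded for 2 h at RT before reading blue/green fluorescence. EC50 came from Hill-equation fitting.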

For assay [16] the target is unchanged. The assay is described as follows: qHTS assay for small molecule antagonists of glucocorticoid receptor signaling (AID 588533; active means well fitted inhibition curve with a large enough effect in the signal ratio, with a control signal flat, not every such curve was filed as active; the % refers to the signal ratio). A digest of the protocol: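 Antagonist-mode qHTS: compound titrations added to GRE-bla HeLa cells, then dexamethasone 2 nM final; 18 h, 37 C. CCF4 FRET fluorescence normalized to dexamethasone and DMSO; IC50 from Hill fit.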
The target of assay [17] is Peroxisome proliferator-activated receptor gamma (Homo sapiens) (UniProt P37231). As to the kind of experiment: qHTS assay for small molecule antagonists of peroxisome proliferator-activated receptor gamma signaling (AID 588537; active means well fitted inhibition curve with a large enough effect in the signal ratio, with a control signal flat, not every such curve was filed as active; the % refers to the signal ratio;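 further: reporter cells co-stimulated with 50 nM rosiglitazone agonist during compound treatment; % of control where 0% means no effect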). The gist of the method:
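PPARγ-UAS-bla HEK293 cells (3000/well) in 1% charcoal/dextran-stripped FBS are treated with compound, then stimulated with 50 nM rosiglitazone for 16 h at 37 °C. Read-out is CCF4 β-lactamase fluorescence after 2 h at RT. IC50 comes from Hill fits normalised to rosiglitazone and DMSO.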

The nature of assay [18]: qHTS assay for small molecule agonists of the antioxidant response element (ARE) signaling pathway (AID 651741; active means well fitted activation curve with a large enough effect in the signal ratio; the % refers to the signal ratio; further: potency means the concentration at half of the fitted maximal effect). The gist of the method: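 CellSensor ARE-bla HepG2 cells (2,000/well) carrying ARE-driven beta-lactamase, exposed 16 h at 37 C. LiveBLAzer B/G FRET substrate added for 2 h at room temperature; fluorescence intensity read.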
Assay [19] deals with Peroxisome proliferator-activated receptor alpha (Homo sapiens) (UniProt Q07869). The assay is described as follows: qHTS assay for small molecule agonists of the peroxisome proliferator-activated receptor alpha (PPARalpha) signaling pathway (AID 651778; active means well fitted curve in the direction sought with a large enough effect; an effect the other way counts as inactive or inconclusive; further: % of control where 0% means no effect). The conditions noted are these: PathHunter PPARalpha complementation, chemiluminescence, 6 h; max response: active compounds read high. The gist of the method:
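Enzyme-fragment complementation assay in which ligand-bound PPARalpha translocates and forms an active enzyme that generates chemiluminescence. Cells were plated overnight, exposed to compound for 6 hr at 37 C, and then given detection reagent for 60 min at room temperature.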

A short description of assay [20]: qHTS assay for small molecule agonists of the antioxidant response element (ARE) signaling pathway measured by Nrf2-dependant transcriptional activity - cell viability counter screen (AID 720653; active means well fitted curve in the direction sought with a large enough effect in the repeat runs; an effect the other way counts as inactive or inconclusive; further: on the % scale 0 is the no-effect control and ±100 the full control effect). The following applies: ARE-bla HepG2 viability, CellTiter-Glo ATP luminescence, 16 h; max response: active compounds read low. The gist of the method: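 ARE-bla HepG2 cells treated with compounds for 16 h at 37C; this counter screen measures viability as intracellular ATP by CellTiter-Glo luminescence after 30 min at room temperature.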

Assay [21] is described as follows: qHTS assay for cell viability of HEK293 cells (AID 743288; active means well fitted curve in the direction sought with a large enough effect; an effect the other way counts as inactive or inconclusive; further: on the % scale 0 is the no-effect control and ±100 the full control effect; nearly all actives have a fitted effect of over 50% in size). The following applies: ATP luminescence (CellTiter-Glo), 18 h; max response: active compounds read low. The gist of the method: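 Total intracellular ATP, measured with a luciferase-coupled reagent, indicates the number of viable HEK293 cells. Exposure to test chemicals lasts 18 h at 37 C in 1,536-well format at 2,000 cells/well.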

Assay [22] can be described thus: qHTS assay for cell viability of the p53RE-bla HCT-116 cell line (AID 743292; active means well fitted curve in the direction sought with a large enough effect; an effect the other way counts as inactive or inconclusive; further: on the % scale 0 is the no-effect control and ±100 the full control effect; nearly all actives have a fitted effect of over 55% in size). The gist of the method: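 HCT-116 p53RE-bla cells seeded 4,000/well; 5 h at 37 C; compound (DMSO) added; 16 h at 37 C; CellTiter-Glo added, 30 min RT; luminescence read.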
In assay [23] the target is Nuclear receptor subfamily 1 group I member 2 (Rattus norvegicus) (UniProt Q9R1A7). The assay is described as follows: qHTS assay for small molecule activators of the rat pregnane X receptor (rPXR) signaling pathway (AID 651751; call rule not given here; further: 0% is about no effect). The following applies: rPXR reporter cells, luciferase (One-Glo), 24 h.
Nuclear receptor subfamily 1 group I member 2 (Rattus norvegicus), sequence (Q9R1A7 whole entry, looked up): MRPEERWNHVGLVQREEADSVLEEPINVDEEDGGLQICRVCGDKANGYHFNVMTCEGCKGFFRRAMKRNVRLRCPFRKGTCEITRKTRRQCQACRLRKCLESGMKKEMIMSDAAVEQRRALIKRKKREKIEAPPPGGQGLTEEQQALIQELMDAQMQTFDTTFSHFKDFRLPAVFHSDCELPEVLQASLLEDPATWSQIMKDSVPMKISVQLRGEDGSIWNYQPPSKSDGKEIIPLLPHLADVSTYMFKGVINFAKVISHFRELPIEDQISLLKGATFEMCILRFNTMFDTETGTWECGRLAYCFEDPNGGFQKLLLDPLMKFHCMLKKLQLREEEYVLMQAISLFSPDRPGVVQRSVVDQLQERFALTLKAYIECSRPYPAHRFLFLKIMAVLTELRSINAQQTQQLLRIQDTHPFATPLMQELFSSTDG

SMILES strings stand for the structures. A number with no mark means an inactive call. Results filed as inconclusive are left out. Active and inactive are the calls of the source. Unless noted, the call rests on the fitted dose curve; in most records, active means well fitted curve in either direction with a large enough effect (not every such curve was filed as active); inconclusive means small, poorly fitted or top-dose-only effect, or another doubt; inactive means flat fitted curve, though single readings scatter.

Pyruvate kinase (Leishmania mexicana), sequence (Q27686 2-499 E452W): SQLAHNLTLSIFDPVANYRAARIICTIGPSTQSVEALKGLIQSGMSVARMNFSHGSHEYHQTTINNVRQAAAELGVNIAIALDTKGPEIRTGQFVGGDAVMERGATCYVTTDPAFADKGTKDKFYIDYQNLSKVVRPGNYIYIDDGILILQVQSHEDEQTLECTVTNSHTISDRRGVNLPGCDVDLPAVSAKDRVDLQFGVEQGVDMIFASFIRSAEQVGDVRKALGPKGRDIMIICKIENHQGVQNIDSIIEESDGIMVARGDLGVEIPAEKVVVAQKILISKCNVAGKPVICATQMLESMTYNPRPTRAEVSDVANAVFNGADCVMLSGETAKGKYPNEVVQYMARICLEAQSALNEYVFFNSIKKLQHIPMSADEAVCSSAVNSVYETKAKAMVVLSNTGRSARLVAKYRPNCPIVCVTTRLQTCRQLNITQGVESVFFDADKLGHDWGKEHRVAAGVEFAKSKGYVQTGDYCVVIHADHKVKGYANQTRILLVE
Glucocorticoid receptor (Homo sapiens), sequence (P04150 whole entry, looked up, the tested form may be a part): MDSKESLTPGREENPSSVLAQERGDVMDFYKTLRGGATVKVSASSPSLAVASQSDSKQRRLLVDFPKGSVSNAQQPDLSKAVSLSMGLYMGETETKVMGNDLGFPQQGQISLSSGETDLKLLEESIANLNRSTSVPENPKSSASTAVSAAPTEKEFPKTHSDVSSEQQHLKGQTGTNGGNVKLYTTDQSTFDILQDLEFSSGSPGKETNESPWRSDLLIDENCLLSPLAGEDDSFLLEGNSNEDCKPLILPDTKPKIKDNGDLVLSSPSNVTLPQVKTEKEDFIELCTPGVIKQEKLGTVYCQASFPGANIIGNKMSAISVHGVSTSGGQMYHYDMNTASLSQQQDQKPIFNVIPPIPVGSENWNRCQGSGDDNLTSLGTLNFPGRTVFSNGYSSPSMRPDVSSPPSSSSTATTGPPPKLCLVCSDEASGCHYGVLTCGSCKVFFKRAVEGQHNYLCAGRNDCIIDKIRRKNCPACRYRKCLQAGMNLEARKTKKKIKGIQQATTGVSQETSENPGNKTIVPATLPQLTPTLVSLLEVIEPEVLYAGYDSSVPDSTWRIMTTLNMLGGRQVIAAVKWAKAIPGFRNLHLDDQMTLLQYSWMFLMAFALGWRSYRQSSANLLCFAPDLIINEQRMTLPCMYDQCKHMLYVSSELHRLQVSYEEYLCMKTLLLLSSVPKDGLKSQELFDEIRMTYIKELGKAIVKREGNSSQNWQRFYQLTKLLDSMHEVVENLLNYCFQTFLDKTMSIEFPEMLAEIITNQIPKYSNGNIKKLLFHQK
Pyruvate kinase PKM (Homo sapiens), sequence (P14618 whole entry, looked up): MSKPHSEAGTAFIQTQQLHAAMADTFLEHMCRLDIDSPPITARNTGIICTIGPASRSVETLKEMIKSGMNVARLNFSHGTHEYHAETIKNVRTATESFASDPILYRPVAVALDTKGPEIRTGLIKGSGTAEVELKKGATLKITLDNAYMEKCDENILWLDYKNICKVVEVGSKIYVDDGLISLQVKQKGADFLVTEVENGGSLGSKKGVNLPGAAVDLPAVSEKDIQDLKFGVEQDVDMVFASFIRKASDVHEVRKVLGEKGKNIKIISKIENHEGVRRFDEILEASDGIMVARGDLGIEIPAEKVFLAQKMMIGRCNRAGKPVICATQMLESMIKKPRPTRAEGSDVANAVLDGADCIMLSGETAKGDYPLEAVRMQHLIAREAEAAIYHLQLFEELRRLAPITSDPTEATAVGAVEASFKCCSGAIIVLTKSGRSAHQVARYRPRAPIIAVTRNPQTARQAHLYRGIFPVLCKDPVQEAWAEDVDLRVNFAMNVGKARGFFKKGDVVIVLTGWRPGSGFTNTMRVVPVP
Alpha-galactosidase A (Homo sapiens), sequence (P06280 whole entry, looked up): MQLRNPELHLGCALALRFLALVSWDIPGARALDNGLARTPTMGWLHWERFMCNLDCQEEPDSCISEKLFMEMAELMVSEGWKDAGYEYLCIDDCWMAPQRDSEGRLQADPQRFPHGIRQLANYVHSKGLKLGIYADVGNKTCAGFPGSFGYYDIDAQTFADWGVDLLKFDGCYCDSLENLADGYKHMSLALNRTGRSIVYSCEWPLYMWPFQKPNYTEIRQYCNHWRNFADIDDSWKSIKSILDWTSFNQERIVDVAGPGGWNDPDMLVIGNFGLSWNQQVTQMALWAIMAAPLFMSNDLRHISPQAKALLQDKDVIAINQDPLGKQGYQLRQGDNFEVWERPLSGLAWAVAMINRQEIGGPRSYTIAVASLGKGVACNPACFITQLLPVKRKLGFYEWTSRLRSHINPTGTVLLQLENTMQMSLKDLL
Peroxisome proliferator-activated receptor alpha (Homo sapiens), sequence (Q07869 whole entry, looked up, the tested form may be a part): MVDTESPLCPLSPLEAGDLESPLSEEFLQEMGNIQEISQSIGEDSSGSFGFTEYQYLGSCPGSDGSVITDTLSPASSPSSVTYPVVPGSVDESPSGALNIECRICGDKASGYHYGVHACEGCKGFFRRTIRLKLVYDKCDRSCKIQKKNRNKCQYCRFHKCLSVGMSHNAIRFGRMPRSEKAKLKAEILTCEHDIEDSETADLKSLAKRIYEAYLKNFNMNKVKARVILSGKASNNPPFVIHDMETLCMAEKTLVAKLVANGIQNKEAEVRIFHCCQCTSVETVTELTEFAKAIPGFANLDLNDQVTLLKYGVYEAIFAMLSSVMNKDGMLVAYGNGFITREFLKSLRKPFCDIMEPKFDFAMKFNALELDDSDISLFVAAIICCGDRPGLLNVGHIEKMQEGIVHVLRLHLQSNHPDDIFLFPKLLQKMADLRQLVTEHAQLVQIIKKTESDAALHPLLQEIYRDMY
Peroxisome proliferator-activated receptor gamma (Homo sapiens), sequence (P37231 whole entry, looked up): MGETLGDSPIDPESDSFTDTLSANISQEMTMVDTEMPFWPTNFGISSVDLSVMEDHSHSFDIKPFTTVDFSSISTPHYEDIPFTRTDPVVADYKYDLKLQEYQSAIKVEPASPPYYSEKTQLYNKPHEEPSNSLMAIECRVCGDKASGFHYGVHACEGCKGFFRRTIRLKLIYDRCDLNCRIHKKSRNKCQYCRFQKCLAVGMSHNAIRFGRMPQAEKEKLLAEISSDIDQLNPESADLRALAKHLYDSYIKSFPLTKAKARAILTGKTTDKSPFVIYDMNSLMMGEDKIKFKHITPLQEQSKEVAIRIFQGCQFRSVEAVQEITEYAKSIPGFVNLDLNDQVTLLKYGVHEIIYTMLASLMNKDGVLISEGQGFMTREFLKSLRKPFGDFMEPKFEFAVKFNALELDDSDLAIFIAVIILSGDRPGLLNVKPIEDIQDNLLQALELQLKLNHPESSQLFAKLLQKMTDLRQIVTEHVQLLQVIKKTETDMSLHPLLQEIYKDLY

`COc1cc(NC(=O)NC(C)(C(F)(F)F)C(F)(F)F)cc(OC)c1OC`: the results for the activity change, negative = inhibition in [1] and in assay [2] were -9.62% and 19.4%, respectively. For the same compound, the activity, negative = inhibition in assay [3] was -4.15%. Moreover, in assay [4], the Potency was over 20.6 µM. Moreover, the activation in [5] was -29.2%.
For the compound `CC(=O)S[C@@H]1CC2=CC(=O)CC[C@@]2(C)[C@H]2CC[C@]3(C)[C@H](CC[C@@]34CCC(=O)O4)[C@H]12`, the results for the activity change, negative = inhibition in assay [1] and in assay [2] were 19.8% [at 38 µM] and -10% [at 38 µM], respectively. For the same compound, in assay [3], the activity, negative = inhibition was -9.34% [at 38 µM]. Further, the Potency in assay [4] was 1.4 µM (active); in assay [6], over 46 µM. The Potency entry in assay [7], in assay [9] and in assay [10] was “inactive” throughout. Besides, the outcome in assay [8], in assay [11], in [12] and in assay [13] was inactive.
`N[C@H](Cc1ccc(F)cc1)C(=O)O`: the activity change, negative = inhibition was 14.8% [at 38 µM] in assay [1] and -1.52% [at 38 µM] in [2]. For the same compound, the activity, negative = inhibition in [3] was -8.01% [at 38 µM]. Moreover, the Potency in assay [4] and in assay [6] was over 46 µM in each case. The Potency result in [14], in [7], in assay [9] and in assay [10] was “inactive” in each case. The compound was classed as inactive in [8], in [11], in [12] and in [13].
On to `CC(=O)[C@@]1(O)CC[C@@H]2[C@@H]3CCC4=CC(=O)CC[C@@]4(C)[C@H]3CC[C@]21C`, for which the activity change, negative = inhibition in assay [1] was 4.89% [at 38 µM]; in assay [2], -13.4% [at 38 µM]. Further, the activity, negative = inhibition in assay [3] was -11.8% [at 38 µM]. Besides, in assay [4], the Potency was 0.162 µM (active). The Potency result in assay [14], in assay [7], in [9] and in assay [10] was “inactive” each time. Also, the result in assay [8], in assay [11], in assay [12] and in [13] was inactive.
Turning to `COC(=O)c1ccc(C(=O)OC)c(NC(=O)c2cc3ccccc3o2)c1`, the activity change, negative = inhibition in assay [1] is -4.57%; in assay [2] it was 3.55%. The activity, negative = inhibition in [3] was 8.58%. In [4], the Potency is over 20.6 µM. For the same compound, the activation in assay [5] is -0.252%.
In the same order, the values of `CC(=O)CCn1c(=O)n(CCC(C)=O)c(=O)n(CCC(C)=O)c1=O` are 5.12%, 6.61%, -1.84%, over 20.6 µM and 11.1%.
In the same order, the values of `COC(=O)C1=C(N)Oc2cc(C)oc(=O)c2C1c1ccncc1` (stereo not given) are -9.84%, 4.62%, 0.284%, over 20.6 µM and 12.2%.
Take `O=c1oc2cc(O)ccc2c2oc3cc(O)ccc3c12`: the figures for the activity change, negative = inhibition in assay [1] and in [2] were 5.61% and 3.33%, respectively. Moreover, the activity, negative = inhibition in assay [3] is -5.07%. Further, the Potency was over 20.6 µM in assay [4] and 54.5 µM (active) in assay [18]. Also, in [15], the activation was -5.79%. The Potency result in assay [16], in assay [17] and in [22] was “inactive” throughout. For the same compound, the max response in assay [19] is -1.88%; in [20], -3.33%; in assay [21] it was -9.05%; in assay [23], 3.73%.

The record behind these values is PubChem BioAssay (NCATS).
